The values below come from PubChem BioAssay (NCATS).

The structures appear in SMILES notation. Where “and” joins values, the source holds several entries; their conditions need not be identical. Equal values may be shown once. Results filed as inconclusive are left out. A structure can be active in one record and inactive in another. Calls of active or inactive are those of the source. Unless noted, calls come from the whole dose curve; as a rule, active = well fitted curve in the direction sought with a large enough effect; inconclusive = small, poorly fitted or top-dose-only effect, or another doubt; inactive = no such curve, though single readings can be large; an effect the other way counts as inactive or inconclusive.

The nature of assay [1]: Primary qHTS for inhibitors of nuclear receptor binding SET domain protein 2 (NSD2) in an RCH-ACV wild type WT cells (2C) (AID 1645877). For activity change, negative = cell killing: % is set by controls: 0 for no effect and ±100 for the full control effect. Note: nearly all actives have a fitted effect of over 70% in size. Note: potency is the fitted concentration of half-maximal effect.
The target of assay [2] is Catechol O-methyltransferase (Homo sapiens) (UniProt P21964). Briefly: Confirmatory Screen for Target Class Profiling of Small Molecule Inhibitors of Methyltransferases (AID 1745852; calls by dose curve; note: potency is the fitted concentration of half-maximal effect). The note with it: MTase-Glo luminescence, SAH detection, recombinant enzyme; measured here: COMT max response; stronger effect = lower value.
Sequence of Catechol O-methyltransferase (Homo sapiens) (P21964 whole entry, looked up): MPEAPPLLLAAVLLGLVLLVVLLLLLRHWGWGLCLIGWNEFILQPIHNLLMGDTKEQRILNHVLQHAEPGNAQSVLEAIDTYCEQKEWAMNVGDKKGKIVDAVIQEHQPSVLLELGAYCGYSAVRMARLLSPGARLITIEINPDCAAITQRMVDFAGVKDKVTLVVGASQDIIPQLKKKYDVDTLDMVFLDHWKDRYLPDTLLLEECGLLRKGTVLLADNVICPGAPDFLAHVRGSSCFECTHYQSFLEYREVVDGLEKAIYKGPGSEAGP
Assay [3] deals with Guanidinoacetate N-methyltransferase (Homo sapiens) (UniProt Q14353). The assay is described as above. The note with it: MTase-Glo luminescence, SAH detection, recombinant enzyme; activity change, negative = inhibition: at 57.3 µM (top of the series) unless noted.
Assay [4] concerns the target Nicotinamide N-methyltransferase (Homo sapiens) (UniProt P40261). The description is as above. The note with it: MTase-Glo luminescence, SAH detection, recombinant enzyme; measured here: NNMT max response; stronger effect = lower value.
In assay [5] the target is Phenylethanolamine N-methyltransferase (Homo sapiens) (UniProt P11086). The assay is described as above. The note with it: MTase-Glo luminescence, SAH detection, recombinant enzyme; measured here: PNMT max response; stronger effect = lower value.
Sequence of Phenylethanolamine N-methyltransferase (Homo sapiens) (P11086 whole entry, looked up): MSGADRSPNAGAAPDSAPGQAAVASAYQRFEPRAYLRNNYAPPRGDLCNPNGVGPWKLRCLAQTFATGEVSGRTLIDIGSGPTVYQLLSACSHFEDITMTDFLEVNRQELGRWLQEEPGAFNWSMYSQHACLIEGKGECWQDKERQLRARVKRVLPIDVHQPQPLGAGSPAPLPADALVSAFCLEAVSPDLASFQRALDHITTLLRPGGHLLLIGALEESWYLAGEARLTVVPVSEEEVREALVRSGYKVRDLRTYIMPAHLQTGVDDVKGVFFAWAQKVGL
Assay [6] has as its target Glutathione peroxidase 1 (Homo sapiens) (UniProt P07203). Briefly: Primary qHTS Assay for Inhibitors of Recombinant Selenoprotein Glutathione Peroxidase 1 (GPX1) (AID 1845191). Note: nearly all actives have a fitted effect of over 65% in size. Note: potency is the fitted concentration of half-maximal effect. The essentials: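 10 nM GPX1 + cpd, 30 min RT; start w/ 1 mM GSH, 0.5 mM cumene hydroperoxide, 0.5 mM NADPH, 100 nM GR, 0.01% BSA; buffer 50 mM Tris-HCl pH 7.5, 2 mM EDTA, 150 mM NaCl; Fl 340/450, 0 & 15 min.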
(Quantitative high-throughput screening tests each substance at several concentrations.)

For assay [7], the target named is Phospholipid hydroperoxide glutathione peroxidase GPX4 (Homo sapiens) (UniProt P36969). Briefly: Primary qHTS Assay for Inhibitors of Recombinant Selenoprotein Glutathione Peroxidase 4 (GPX4) (AID 1845192). For activity change, negative = inhibition: % is set by controls: 0 for no effect and ±100 for the full control effect. Note: nearly all actives have a fitted effect of over 65% in size. Note: potency is the fitted concentration of half-maximal effect. The method in brief:
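NADPH consumption, followed by fluorescence at 340/450 nm between 0 and 15 min, reports GPX4 activity via coupled glutathione reductase (100 nM). Enzyme 200 nM was pre-exposed to compound 30 min; 0.5 mM cumene hydroperoxide and 1 mM GSH served as substrates.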

Assay [8] deals with Metallo-beta-lactamase type 2 (Klebsiella pneumoniae) (UniProt C7C422). Briefly: qHTS to identify inhibitors of the New Delhi Metallo-beta-lactamase (NDM): assay validation screen against the NCATS LOPAC Collection (AID 1794843).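 Note: nitrocefin turnover by NDM-1 measured as 485 nm absorbance at plateau; % is set by controls: 0 for no effect and ±100 for the full control effect.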 The essentials:
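Nitrocefin hydrolysis (50 uM substrate stock) by NDM-1, 2 nM final, was followed by 485 nm absorbance after compound preincubation; buffer was 50 mM HEPES pH 7.0, 1 uM ZnSO4, 0.01% Tween20.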

Assay [9] in a line: NCATS anti-infectives library activity on HEK293 viability as a counter-qHTS vs the C. elegans viability qHTS (AID 1745854). Note: % is set by controls: 0 for no effect and ±100 for the full control effect. The essentials: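 Compounds were acoustically plated (several concentrations, 1:5, final up to 41.7 uM), then 1500 HEK293 cells added per well and incubated 24 hr at 37C, 5% CO2. CellTiter-Glo was added and luminescence read after 10 min.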
For assay [10], the target named is Luciferin 4-monooxygenase (Photinus pyralis) (UniProt P08659). As to the kind of experiment: Primary firefly luciferase (FLuc) qHTS assay for identification of artifact compounds. (AID 1845220).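 For activity change, negative = inhibition: plate controls were DMSO vehicle for no effect and no enzyme for full effect.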 Note: nearly all actives have a fitted effect of over 60% in size. The essentials:
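FLuc 10 nM; luciferin 10 uM; ATP 10 uM; Tris-acetate pH 7.6, Mg-acetate 10 mM; 15 min RT preincubation; 5 min reaction; luminescence.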

The nature of assay [11]: NCATS anti-infectives library activity on the primary C. elegans qHTS viability assay (AID 1745855; calls by dose curve). The essentials: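 Viability read-out is GFP fluorescence of PE254-GFP-FLuc C. elegans, measured by laser cytometry (488 nm) at day 0, 3 and 7. Ten L1 worms per well were incubated 7 days at 21 °C with compounds and bacterial capsules in S medium.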
Assay [12] is described as follows: Viability counterscreen for antagonist of constitutive androstane receptor (CAR) against the NCATS DSHEA and TCM libraries (AID 1794837).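 Note: compound exposure lasted 24 h before viability reading; 0% is about no effect.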 The essentials:
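HepG2-CYP2B6-hCAR cells, 2,500/well, were exposed 24 hr at 37C to substances together with 48 uM CITCO (final). Viability was read as CellTiter-Fluor fluorescence (Ex/Em 405/540 nm) after 1 hr.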
For orientation: A counterscreen serves to expose hits that act by an unwanted route or on another target.

The nature of assay [13]: Viability counterscreen for agonist of constitutive androstane receptor (CAR) against the NCATS DSHEA and TCM libraries (AID 1794838).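 Note: HepG2 cells with CYP2B6 reporter and hCAR plus 0.75 µM PK11195 antagonist; 0% is about no effect.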 The essentials:
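HepG2-CYP2B6-hCAR cells (2,500/well) treated 24 h at 37C with compounds plus 0.75 uM PK11195; viability read by CellTiter-Fluor fluorescence, Ex/Em 405/540 nm.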

The nature of assay [14]: HepG2 viability counterscreen (readout 2: ATP content) against the NCATS DSHEA and TCM libraries (AID 1794840). Note: 0% is about no effect. The method in brief:
(§1)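 HepG2 cells, 1,000/well, attached ~4 h, then exposed ~24 h at 37C to substances. Protease activity read by fluorescence of 25 uM GF-AFC (Ex/Em 380/510 nm) after 30 min; ATP then by CellTiter-Glo luminescence.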

Assay [15] in a line: HepG2 viability counterscreen (readout 1: protease activity) against the NCATS DSHEA and TCM libraries (AID 1794841).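 Note: cells exposed to compounds for about 24 h before the protease read; 0% is about no effect.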 The method in brief: as §1
The target of assay [16] is Rap guanine nucleotide exchange factor 3 (Homo sapiens) (UniProt O95398). Briefly: Confirmatory qHTS for antagonist of cAMP-regulated guanine nucleotide exchange factor 3 (EPAC1) (AID 1645880).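 Note: plate controls were DMSO only for no effect and full effect of the ATA control for full effect; nearly all actives have a fitted effect of over 55% in size.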 The essentials:
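Nucleotide exchange uses 100 nM EPAC1, 250 nM RAP1B-BODIPY-GDP and 50 uM GDP, with compounds in a concentration-titration series. After 5 min at room temperature, fluorescence (480 nm ex/540 nm em) is read every 5 min for 30 min. Data are normalized to control ATA and DMSO.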

The target is the same in assay [17]. Briefly: Confirmatory qHTS for agonist of cAMP-regulated guanine nucleotide exchange factor 3 (EPAC1) (AID 1645881).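 Note: EPAC1 catalysed release of BODIPY-GDP from Rap1B seen as fluorescence loss; 100% = effect of cAMP agonist control; nearly all actives have a fitted effect of over 75% in size.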
In assay [18] the target is Rap guanine nucleotide exchange factor 4 (Homo sapiens) (UniProt Q8WZA2). As to the kind of experiment: Confirmatory qHTS for agonist of cAMP-regulated guanine nucleotide exchange factor 4 (EPAC2) (AID 1645884).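 Note: nucleotide exchange releases bodipy-GDP from Rap1 and this lowers its fluorescence; % is set by controls: 0 for no effect and ±100 for the full control effect; nearly all actives have a fitted effect of over 65% in size.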
Sequence of Rap guanine nucleotide exchange factor 4 (Homo sapiens) (Q8WZA2 whole entry, looked up): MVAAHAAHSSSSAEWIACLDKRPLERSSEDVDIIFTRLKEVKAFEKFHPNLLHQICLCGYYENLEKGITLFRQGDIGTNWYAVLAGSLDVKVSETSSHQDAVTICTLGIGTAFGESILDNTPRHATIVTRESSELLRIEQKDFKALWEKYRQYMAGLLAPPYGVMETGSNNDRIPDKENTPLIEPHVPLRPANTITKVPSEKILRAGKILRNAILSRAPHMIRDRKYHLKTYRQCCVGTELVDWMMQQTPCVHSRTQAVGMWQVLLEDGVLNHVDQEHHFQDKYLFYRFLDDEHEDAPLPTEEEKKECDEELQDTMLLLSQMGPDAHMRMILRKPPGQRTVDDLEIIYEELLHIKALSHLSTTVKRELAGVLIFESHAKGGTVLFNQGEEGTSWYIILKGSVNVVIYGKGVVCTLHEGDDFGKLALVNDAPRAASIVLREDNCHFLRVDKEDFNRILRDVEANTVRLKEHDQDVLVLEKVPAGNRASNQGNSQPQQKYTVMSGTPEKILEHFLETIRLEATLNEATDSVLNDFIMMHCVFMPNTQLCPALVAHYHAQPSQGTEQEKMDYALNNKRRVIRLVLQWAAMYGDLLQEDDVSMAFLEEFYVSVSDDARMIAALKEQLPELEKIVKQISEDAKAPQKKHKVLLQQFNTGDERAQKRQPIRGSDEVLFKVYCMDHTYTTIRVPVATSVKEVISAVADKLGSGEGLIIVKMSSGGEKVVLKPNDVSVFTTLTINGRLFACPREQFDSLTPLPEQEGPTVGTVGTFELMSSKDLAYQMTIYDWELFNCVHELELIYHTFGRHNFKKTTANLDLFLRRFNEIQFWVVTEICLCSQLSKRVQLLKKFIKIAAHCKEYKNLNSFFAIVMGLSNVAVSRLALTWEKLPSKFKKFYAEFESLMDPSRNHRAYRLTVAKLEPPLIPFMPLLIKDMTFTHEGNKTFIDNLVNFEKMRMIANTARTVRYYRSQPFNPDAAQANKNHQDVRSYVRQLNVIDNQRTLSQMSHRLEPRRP
The target is the same in assay [19]. Briefly: Confirmatory qHTS for antagonist of cAMP-regulated guanine nucleotide exchange factor 4 (EPAC2) (AID 1645885). Note: % is set by controls: 0 for no effect and ±100 for the full control effect; nearly all actives have a fitted effect of over 25% in size.

Sequence of Glutathione peroxidase 1 (Homo sapiens) (P07203 whole entry, looked up): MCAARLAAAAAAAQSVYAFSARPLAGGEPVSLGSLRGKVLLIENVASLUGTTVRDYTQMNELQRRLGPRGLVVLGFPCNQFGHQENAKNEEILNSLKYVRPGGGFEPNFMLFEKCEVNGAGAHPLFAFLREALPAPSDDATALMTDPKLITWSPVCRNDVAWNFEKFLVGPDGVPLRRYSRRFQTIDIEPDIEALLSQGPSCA
Sequence of Phospholipid hydroperoxide glutathione peroxidase GPX4 (Homo sapiens) (P36969 whole entry, looked up): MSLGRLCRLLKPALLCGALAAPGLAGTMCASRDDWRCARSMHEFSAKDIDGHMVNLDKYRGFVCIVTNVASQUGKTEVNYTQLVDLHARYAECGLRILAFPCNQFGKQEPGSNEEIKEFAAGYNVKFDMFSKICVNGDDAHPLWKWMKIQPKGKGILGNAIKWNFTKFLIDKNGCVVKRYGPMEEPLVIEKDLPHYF
Sequence of Metallo-beta-lactamase type 2 (Klebsiella pneumoniae) (C7C422 whole entry, looked up): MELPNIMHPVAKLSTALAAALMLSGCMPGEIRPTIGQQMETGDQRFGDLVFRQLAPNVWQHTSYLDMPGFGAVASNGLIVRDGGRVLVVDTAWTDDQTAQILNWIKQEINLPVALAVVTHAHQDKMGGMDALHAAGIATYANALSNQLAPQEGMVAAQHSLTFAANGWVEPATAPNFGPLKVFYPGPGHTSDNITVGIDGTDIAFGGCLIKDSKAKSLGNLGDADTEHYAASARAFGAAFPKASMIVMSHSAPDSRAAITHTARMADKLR
Sequence of Nicotinamide N-methyltransferase (Homo sapiens) (P40261 whole entry, looked up): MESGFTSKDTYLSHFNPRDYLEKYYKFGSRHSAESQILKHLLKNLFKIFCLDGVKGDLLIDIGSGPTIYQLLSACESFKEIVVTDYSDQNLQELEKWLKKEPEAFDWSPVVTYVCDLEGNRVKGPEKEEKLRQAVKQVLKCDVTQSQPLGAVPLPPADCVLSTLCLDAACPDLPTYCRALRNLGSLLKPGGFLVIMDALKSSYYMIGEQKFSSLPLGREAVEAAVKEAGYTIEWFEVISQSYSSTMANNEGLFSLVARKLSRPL
Sequence of Rap guanine nucleotide exchange factor 3 (Homo sapiens) (O95398 whole entry, looked up): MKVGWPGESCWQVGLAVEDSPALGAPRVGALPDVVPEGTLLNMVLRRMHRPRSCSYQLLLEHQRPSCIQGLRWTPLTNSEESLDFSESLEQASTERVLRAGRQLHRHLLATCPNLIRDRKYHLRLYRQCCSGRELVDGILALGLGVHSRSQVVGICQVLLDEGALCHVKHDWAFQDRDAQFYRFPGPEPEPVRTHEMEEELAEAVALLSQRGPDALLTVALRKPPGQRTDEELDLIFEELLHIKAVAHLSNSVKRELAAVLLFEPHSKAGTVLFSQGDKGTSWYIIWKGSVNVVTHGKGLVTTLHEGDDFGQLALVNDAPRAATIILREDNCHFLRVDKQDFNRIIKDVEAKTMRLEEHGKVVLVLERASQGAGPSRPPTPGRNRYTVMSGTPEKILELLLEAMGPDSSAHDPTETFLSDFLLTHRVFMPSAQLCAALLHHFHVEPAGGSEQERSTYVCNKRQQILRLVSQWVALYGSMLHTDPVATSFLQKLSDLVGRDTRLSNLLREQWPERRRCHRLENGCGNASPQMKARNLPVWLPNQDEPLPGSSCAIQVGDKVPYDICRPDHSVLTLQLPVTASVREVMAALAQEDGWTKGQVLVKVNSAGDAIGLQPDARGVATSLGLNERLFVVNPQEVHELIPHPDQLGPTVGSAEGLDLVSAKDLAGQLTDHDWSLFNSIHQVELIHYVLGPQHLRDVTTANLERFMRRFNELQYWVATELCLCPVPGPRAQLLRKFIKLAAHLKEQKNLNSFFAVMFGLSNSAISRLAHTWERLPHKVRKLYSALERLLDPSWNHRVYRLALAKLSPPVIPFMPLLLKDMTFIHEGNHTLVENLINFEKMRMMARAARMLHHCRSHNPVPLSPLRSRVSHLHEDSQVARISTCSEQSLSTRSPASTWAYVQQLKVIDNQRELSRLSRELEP

Consider `Cc1cccc(Nc2nc(-c3ccncc3)cs2)c1`, for which the Potency is 10.3 µM (active) and 13.2 µM (active) in assay [1]; 13.6 µM (active) in [3]. Moreover, the activity in assay [2] was -88.1%; in assay [4] it was -73.8%; in assay [5] it was -88.3%. In addition, the Potency entry in assay [6] and in assay [7] was “inactive” in each case.
For the compound `NCCS`, the Potency entry in assay [1], in [8], in assay [6] and in assay [7] was “inactive” throughout.
In the case of `O=C1NC(=O)C(c2ccccc2)(c2ccccc2)N1`, the Potency result in assay [1], in assay [8], in [6] and in assay [7] was “inactive” each time. For the same compound, the outcome in [9] was “inactive”.
For the compound `Cn1c(N2CCCCS2(=O)=O)nc(C(=O)NCc2ccc(F)cc2)c(O)c1=O`, the Potency result in assay [1], in [6], in assay [7] and in assay [10] was “inactive” in each case. Also, the outcome in [9] is “inactive”.
For `CC1CCC(C(=O)N(c2cc(C#CC(C)(C)C)sc2C(=O)O)C2CCC(O)CC2)CC1` (centres undefined), the Potency in assay [1] is 16.6 µM (active); in [7], 9.04 µM (active). Also, the outcome in [9] was “inactive”. Moreover, the Potency result in assay [11], in assay [6] and in assay [10] was “inactive” in each case.
For the compound `COc1cc2ncnc(Nc3ccc(F)c(Cl)c3)c2cc1OCCCN1CCOCC1`, the Potency was 10.6 µM (active) and 11.5 µM (active) in assay [1]; 24.1 µM (active) in assay [3]. Besides, the activity was -74.8% in assay [2], -60.5% in assay [4] and -74.4% in assay [5]. The Potency result in assay [6], in assay [7] and in assay [10] was “inactive” throughout.
For `O=c1cc(-c2ccc(O)cc2)oc2cc(O)cc(O)c12`, the Potency in [1] is 4.68 µM (active). Also, the outcome in assay [12], in [13], in [14] and in assay [15] was “inactive” each time. Further, the Potency entry in [8], in [6] and in assay [7] was “inactive” in each case.
For `CC#CCn1c(N2CCC[C@@H](N)C2)nc2c1c(=O)n(Cc1nc(C)c3ccccc3n1)c(=O)n2C`, the Potency result in assay [1], in assay [6] and in assay [7] was “inactive” throughout. In addition, in assay [9], the outcome was “inactive”.
As for `NC(=O)[C@@H](CCC(F)(F)F)N(Cc1ccc(-c2ncon2)cc1F)S(=O)(=O)c1ccc(Cl)cc1`, the Potency in assay [1] was 23.5 µM (active). For the same compound, the outcome in assay [9] was “inactive”. The Potency entry in assay [11], in assay [6] and in [7] was “inactive” in each case.
With `Cc1cccc(C)c1OCC(C)N` (centres undefined), the Potency result in assay [1], in assay [8], in assay [6] and in assay [7] was “inactive” each time.
For `O=C(NCCN1CCOCC1)c1ccc(Cl)cc1`, the Potency entry in assay [1], in assay [8], in assay [6] and in assay [7] was “inactive” in each case.
`NC1CCC(Nc2nc(Nc3ccc(C(=O)N4CCCCC4)cc3)c3ncn(-c4cccc(F)c4)c3n2)CC1` (centres undefined): in assay [1], the Potency is 2.06 µM (active).
For `C[N+](C)(C)CC(=O)O`, the Potency result in assay [1] is “inactive”.
With `CCN(CC)CCOC(=O)c1ccc(N)cc1`, the Potency entry in assay [1], in [8], in [6] and in [7] was “inactive” in each case.
For `CC1(C)CCC2=C(O1)c1ccccc1C(=O)C2=O`, the Potency in [1] is 9.34 µM (active); in [3], 9.68 µM (active); in [6] it was 16.3 µM (active) and inactive. In addition, the outcome in [16], in assay [17], in [18] and in assay [19] was “inactive” throughout. For the same compound, the activity in assay [2] was -19.8%; in [4], -22.7%; in [5] it was -16.1%. In addition, the Potency result in assay [8] and in assay [7] was “inactive” throughout.
Consider `COc1ccc2c(Oc3ccc(NC(=O)c4c(C)n(CC(C)(C)O)n(-c5ccccc5)c4=O)cc3F)ccnc2c1`, for which the Potency in [1] is 14.5 µM (active). For the same compound, the figures for the activity in assay [2], in [4] and in assay [5] were -4.14%, -7.85% and -1.86%, respectively. Moreover, the activity change, negative = inhibition in [3] was -3.46%. The Potency result in assay [6], in [7] and in [10] was “inactive” throughout.
On to `CN1CCN(CCOc2cc(OC3CCOCC3)c3c(Nc4c(Cl)ccc5c4OCO5)ncnc3c2)CC1`, for which, in assay [1], the Potency is 5.15 µM (active) and 2.95 µM (active). In addition, the activity is -14.1% in assay [2], -34.6% in assay [4] and -10.6% in assay [5]. In addition, in [3], the activity change, negative = inhibition is -0.0396%. Moreover, the outcome in assay [9] is “inactive”. Also, the Potency entry in [6], in assay [7] and in assay [10] was “inactive” throughout.
For `CCCCCN(C)CCC(O)(P(=O)(O)O)P(=O)(O)O`, in [1], the activity change, negative = cell killing is 7.25% [at 4.96 µM] (inactive). The activity change, negative = cytotoxicity in [9] was -3.04% [at 3.71 µM] (inactive).
For `O=C(Nc1ccccc1-c1cn2c(CN3CCNCC3)csc2n1)c1cnc2ccccc2n1`, the Potency is 4.09 µM (active) and 6.61 µM (active) in assay [1]; 15.3 µM (active) in [3]. Further, the activity was -38.1% in assay [2], -43.9% in [4] and -31.7% in [5]. The Potency entry in [6] and in assay [7] was “inactive” each time.
As to `NC(=O)c1cnc(-c2ccc(C3(N)CCC3)cc2)c(-c2ccccc2)c1`, the Potency in assay [1] is 11.8 µM (active) and 916 nM (active). Also, the activity in assay [2] is -7.58%; in [4] it was -51.4%; in assay [5], -17.2%. Besides, the activity change, negative = inhibition in assay [3] is 0.723%. Moreover, the Potency entry in assay [6], in assay [7] and in assay [10] was “inactive” throughout.
In the case of `CC(=O)N[C@@H](CS)C(=O)O`, the Potency entry in [1], in assay [8], in assay [6] and in [7] was “inactive” throughout. Besides, the outcome in assay [9] was “inactive”.
With `CC[C@]1(O)C[C@@H]2CN(CCc3c([nH]c4ccccc34)[C@@](C(=O)OC)(c3cc4c(cc3OC)N(C)[C@H]3[C@@](O)(C(=O)OC)[C@H](OC(C)=O)[C@]5(CC)C=CCN6CC[C@]43[C@@H]65)C2)C1`, the Potency in assay [1] was 26.6 nM (active) and 53.1 nM (active) and 36.5 nM (active). Moreover, the activity in [2] is 7.74%; in assay [4], -2.58%; in assay [5], 4.57%. In addition, the activity change, negative = inhibition in assay [3] is 10.8%. Moreover, the Potency entry in assay [6], in assay [7] and in assay [10] was “inactive” throughout.
Regarding `O=C(O)c1ccc(-c2c[nH]c3ncc(-c4ccccc4)cc23)cc1C1CCCC1`, the Potency in [1] was 18.6 µM (active). For the same compound, in assay [9], the outcome is “inactive”. Moreover, the Potency entry in [6] was “inactive”.
As to `NC(=O)c1cccc2[nH]c(-c3ccc([C@H]4CCCN4)cc3F)nc12`, the Potency in assay [1] is 10.5 µM (active).
